Inconclusive results are not listed. Active and inactive are the calls of the source. The call rests on the fitted dose curve; in most records, active means well fitted cell-killing curve with a large enough effect; inconclusive means small, poorly fitted or top-dose-only effect, or effect the other way; inactive means no such curve, though single readings can be large or run the other way.

These results are taken from PubChem BioAssay (NCATS).
Potency means the concentration at half of the fitted maximal effect.

A short description of the experiment: Quantitative High-Throughput drug screen in 47 multiple myeloma cell lines against the NCATS MIPE library collection: Karpas25_ECACC cell viability assay (AID 1918968; further: nearly all actives have a fitted effect of over 35% in size). Conditions: Karpas25 myeloma viability, CellTiter-Glo ATP, 48 h; series mostly up to 45.8 µM; viability (% of control): at the top concentration. The source says:
PI: Beverly A. Mock Ph.D.
Laboratory of Cancer Biology and Genetics,
Center for Cancer Research, National Cancer Institute,
National Institute of Health, Bethesda, Maryland
Drug resistance and disease progression are common in multiple myeloma (MM) patients, underscoring the need for new therapeutic combinations. […] We hypothesized that effective combinations would reduce MYC expression and enhance p16 activity. […] These preclinical data identify potentially useful drug combinations for evaluation in drug-resistant MM and reveal potential mechanisms of combined drug sensitivity.
Described herein is the primary MIPE qHTS used to cherrypick compounds. Validated compounds were then further tested for potential synergistic activiy.
[1] Peat TJ, Gaikwad SM, Dubois W, Gyabaah-Kessie N, Zhang S, Gorjifard S, Phyo Z, Andres M, Hughitt VK, Simpson RM, Miller MA, Girvin AT, Taylor A, Williams D, D'Antonio N, Zhang Y, Rajagopalan A, Flietner E, Wilson K, Zhang X, Shinn P, Klumpp-Thomas C, McKnight C, Itkin Z, Chen L, Kazandijian D, Zhang J, Michalowski AM, Simmons JK, Keats J, Thomas CJ, Mock BA. Drug combinations identified by high-throughput screening promote cell cycle transition and upregulate Smad pathways in myeloma. Cancer Lett. 2023 Aug 1;568:216284. doi: 10.1016/j.canlet.2023.216284. Epub 2023 Jun 24. PMID: 37356470; PMCID: PMC10408729.
SEQUENCE No. (e.g., 1, 2, 3, etc.); […] (e.g., Cells, Incubation, Reagent, etc.); VALUE and DESCRIPTION.
1; Cells; 5 uL; white, solid bottom 1536-well Greiner assay plate.
2; Compounds; 23 nL; Kalypsis pin tool (Wako USA) equipped with a 1536-well pin head to transfer to the assay plates.
3; Incubation; 48 hours; 37C incubation.
4; Reagent;5uL; CellTiter Glo (Promega).
5; Detector; 425V; Luminescence; Viewlux PerkinElmer.
NOTES (numbers refer to Sequence numbers above)
1. The cell-based screening methods employed in this study were like those previously published. Briefly, the corresponding myeloma cell lines were screened in 1,536-well plates with 500 cells, 5-uL per well for inhibition of cell viability (assessed by measuring ATP levels with CellTiterGlo).
2. NCATS MIPE 4.0 library of approved and investigational drugs were added using the Kalypsis pin tool. Wells treated with DMSO only for 100% viability and media only wells for 0% viability were used as controls.
3. The assay plates were covered and incubated for 48 hours in a 37C, 5% CO2 incubator with controlled humidity.
4. After 48 hours, CellTilter-GloTM luminescent substrate mix (Promega) reagent was added to the assay plate and plates we incubated for 5 min at room temperature.
5. Signal was measured as median relative luminescence units on a ViewLux (PerkinElmer) multiplate reader.
[1] Heske CM, Davis MI, Baumgart JT, Wilson K, Gormally MV, Chen L, Zhang X, Ceribelli M, Duveau DY, Guha R, Ferrer M, Arnaldez FI, Ji J, Tran HL, Zhang Y, Mendoza A, Helman LJ, Thomas CJ. Matrix Screen Identifies Synergistic Combination of PARP Inhibitors and Nicotinamide Phosphoribosyltransferase (NAMPT) Inhibitors in Ewing Sarcoma. Clin Cancer Res. 2017 Dec 1;23(23):7301-7311. doi: 10.1158/1078-0432.CCR-17-1121. Epub 2017 Sep 12. PMID: 28899971; PMCID: PMC6636827.
Background: ATP-based viability assays read luminescence as a measure of living cells.
`Cn1cc(C2=C(c3c4n(c5ccccc35)CCC(CN)C4)C(=O)NC2=O)c2ccccc21` (stereo not given): the Potency was 7.43 µM (active).
For the compound `C[C@H]1C[C@H]2[C@@H]3CCC4=CC(=O)C=C[C@]4(C)[C@@H]3C(=O)C[C@]2(C)[C@@]1(O)C(=O)CO`, the “viability (% of control)” value is 89.2% (inactive).
Consider `CCC(C=C[C@@H]1OC(=O)C=C[C@H]1C)=C[C@H](C)CC=CC(C)=C[C@@H](C)C(=O)[C@@H](C)[C@H](O)[C@@H](C)CC(C)=CC(=O)O`, for which the Potency was 0.0196 µM (active).
Take `C[N+]1(C)[C@@H]2C[C@@H](OC(=O)C(O)(c3cccs3)c3cccs3)C[C@H]1[C@@H]1O[C@@H]12`: the “viability (% of control)” value was 111% (inactive).
In the case of `CC(=O)NCC(=O)N1[C@H]2CC[C@H]1c1cc(Nc3ncc(C(F)(F)F)c(NC4CCC4)n3)ccc12`, the Potency is 1.87 µM (active).
The same measure, in the same setting: the value for `O=C(Nc1cccc(Nc2ncc(Br)c(NCCc3cnc[nH]3)n2)c1)N1CCCC1` was 5.9 µM (active).
Same read-out and setting: the value for `COc1ccc(Nc2cc(-c3cnc(N)nc3)nc(N3CCOCC3)n2)cn1` was 1.66 µM (active).
As to `CCCNS(=O)(=O)Nc1ncnc(OCCOc2ncc(Br)cn2)c1-c1ccc(Br)cc1`, the “viability (% of control)” value was 133% (inactive).
The same measure, in the same setting: the value for `C[C@@H]1[C@H](C)CC[C@]2(C(=O)O)CC[C@]3(C)C(=CC[C@@H]4[C@@]5(C)C[C@@H](O)[C@H](O)[C@@](C)(CO)[C@H]5CC[C@]43C)[C@@H]12` was 97.6% (inactive).
Consider `C=C1C(=CC=C2CCC[C@]3(C)[C@@H]([C@H](C)CCCC(C)(C)O)CC[C@@H]23)C[C@@H](O)C[C@@H]1O`, for which the Potency was 5.9 µM (active).
In the case of `Nc1nc(=O)n([C@H]2CSC(CO)O2)cc1F` (stereo not given in full), the “viability (% of control)” value is 115% (inactive).
In the case of `O=C(Nc1nnc(-c2ccco2)o1)c1cc(-c2ccccc2)nc2ccccc12`, the Potency was 18.7 µM (active).
Consider `Oc1ccc(-c2ccc(-c3cc(Nc4cccc(CNC5CC5)c4)n[nH]3)cc2)c(O)c1`, for which the Potency was 1.05 µM (active).
Take `CC(C=CC=C(C)C=CC1=C(C)CCCC1(C)C)=CC=CC=C(C)C=CC=C(C)C=CC1=C(C)CCCC1(C)C`: the Potency is 16.6 µM (active).
The same measure, in the same setting: as for `CCOC(=O)N1CCN([N+]([O-])=NOc2ccc([N+](=O)[O-])cc2C#N)CC1`, the figure is 0.743 µM (active).
Turning to `O=S(=O)(O)CCSSCCS(=O)(=O)O`, the “viability (% of control)” value is 130% (inactive).
On to `CCCNC(=O)[C@H]1O[C@H]1C(=O)N[C@H](C(=O)N1CCC[C@@H]1C(=O)OC)C(C)CC` (stereo not given in full), for which the Potency is 14.8 µM (active).
`C[N+](C)([O-])CCNc1ccc(NCC[N+](C)(C)[O-])c2c1C(=O)c1c(O)ccc(O)c1C2=O`: the “viability (% of control)” value was 113% (inactive).
For the compound `O=C(NCc1ccccc1)[C@H](Cc1ccccc1)NC(=O)[C@@H]1O[C@@H]1C(=O)NCCc1ccc(O)cc1`, the Potency is 23.5 µM (active).
Consider `CON=C(C(=O)N[C@@H]1C(=O)N2C(C(=O)O)=C(CSC(=O)c3ccco3)CS[C@H]12)c1csc(N)n1`, for which the Potency was 16.6 µM (active).
The same measure, in the same setting: as for `Oc1cc(-c2nc(-c3ccccc3)[nH]c2-c2ccncc2)ccc1Cl`, the figure is 2.96 µM (active).
Consider `C[C@]12CC[C@@H]3c4ccc(O)cc4CC[C@H]3[C@H]1CC[C@H]2O`, for which the Potency is 10.5 µM (active).
For `c1cncc(CN2CCC(n3ncc4c(N5CCOCC5)nc(-c5ccc6[nH]ccc6c5)nc43)CC2)c1`, the Potency was 2.35 µM (active).
Turning to `Nc1ccn(C[C@@H](CO)OCP(=O)(O)O)c(=O)n1`, the “viability (% of control)” value is 127% [at 23.2 µM] (inactive).
For `C[C@H]1COc2c(N3CCN(C)CC3)c(F)cc3c(=O)c(C(=O)O)cn1c23`, the “viability (% of control)” value is 113% (inactive).
The same measure, in the same setting: the value for `CC1(C)[C@H](O[C@H]2O[C@H](C(=O)O)[C@@H](O)[C@H](O)[C@H]2O[C@@H]2O[C@H](C(=O)O)[C@@H](O)[C@H](O)[C@H]2O)CC[C@@]2(C)[C@H]1CC[C@]1(C)[C@H]2C(=O)C=C2[C@H]3C[C@@](C)(C(=O)O)CC[C@]3(C)CC[C@]21C` was 160% (inactive).
Take `CN(C)c1ccc(C(=O)NCCCCCCC(=O)NO)cc1`: the Potency was 0.469 µM (active).
`COc1ccc(CCC(=O)c2c(O)cc(O[C@@H]3O[C@H](CO)[C@@H](O)[C@H](O)[C@@H]3O[C@@H]3O[C@@H](C)[C@H](O)[C@@H](O)[C@@H]3O)cc2O)cc1O`: the Potency was 9.35 µM (active).
On the same count and under the same terms, the value for `C[C@H](NCc1ccc(OCc2cccc(F)c2)cc1)C(N)=O` was 2.35 µM (active); that for `CN(C)CC(=O)N1CCC(c2ccc(NC(=O)c3ncc(C#N)[nH]3)c(C3=CCCCC3)c2)CC1` was 23.5 µM (active).
Regarding `c1cc(N[C@@H]2CCNC2)nc(-c2cnc3ccc(-c4cn[nH]c4)cn23)c1`, the Potency is 5.9 µM (active).
On the same count and under the same terms, the value for `COc1cc([C@@H]2c3cc4c(cc3[C@H](O)[C@H]3COC(=O)[C@@H]23)OCO4)cc(OC)c1OC` was 0.187 µM (active); that for `Cc1cc(Nc2ncc3c(n2)N(C)C(=O)N(c2cc(NC(=O)c4cccc(C(F)(F)F)c4)ccc2C)C3)n(C)n1` was 0.372 µM (active).
For the compound `COC[C@H](NC(=O)c1cnc(C)s1)C(=O)N[C@@H](COC)C(=O)N[C@@H](Cc1ccccc1)C(=O)[C@@]1(C)CO1`, the Potency was 0.0743 µM (active).
`C=CC(=O)Nc1cccc(Nc2nc(NC3CCC(N(C)C)CC3)nc3c2ncn3C(C)C)c1` (stereo not given): the Potency is 0.0296 µM (active).
As to `CC(C)N(CC[C@H](c1ccccc1)c1cc(CO)ccc1O)C(C)C`, the “viability (% of control)” value is 155% (inactive).
Turning to `CC(C)(N)c1ccc(-c2nc3ccccc3nc2-c2ccccc2)cc1`, the Potency was 16.6 µM (active).
Take `C[C@@]12C[C@@]3(O)O[C@@H](O1)[C@]1(COC(=O)c4ccccc4)[C@@H]3C[C@@]12O[C@@H]1O[C@H](CO)[C@@H](O)[C@H](O)[C@@H]1O`: the “viability (% of control)” value was 106% (inactive).
In the case of `CC(=O)N1CCN(c2ccc(OCc3nn(C)c(C)c3-c3cccc4c(CCCOc5cccc6ccccc56)c(C(=O)O)n(Cc5cccnc5)c34)cc2)CC1`, the Potency was 0.0833 µM (active).
Turning to `CC(=O)[C@]1(O)Cc2c(O)c3c(c(O)c2[C@@H](O[C@H]2C[C@H](N)[C@@H](O)[C@H](C)O2)C1)C(=O)c1ccccc1C3=O`, the Potency is 0.148 µM (active).
